Source: PubChem BioAssay (NCI)
Compounds without any hit were thinned out: in the full panel of roughly 79,000, 15% have a hit. The source made the active and inactive calls. Rule as the data show it: active = growth inhibition above about 70%; inactive = the rest.

Columns and labels:
[1] = NCI Yeast Anticancer Drug Screen. Data for the rad52 strain (AID 147);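 also: 0% = growth of vehicle-treated control cultures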; settings: S. cerevisiae rad52 mutant growth inhibition, hits give high values
Procedure, shortened: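 Here a repair-compromised yeast strain receives each compound; its growth is then quantified and normalised to vehicle-only controls.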

[2] = NCI Yeast Anticancer Drug Screen. Data for the wt1 strain (AID 149);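 also: 0% = growth of vehicle-treated wt1 cultures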; settings: S. cerevisiae wt1 strain (SPY 50644) growth inhibition, hits give high values
Procedure, shortened: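 Using yeast strain wt1, compound-induced growth inhibition was determined against vehicle-treated cultures.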

[3] = NCI Yeast Anticancer Drug Screen. Data for the rad50EPP+ strain (AID 151);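 also: 0% = growth of vehicle-treated control cultures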; settings: S. cerevisiae rad50 mutant strain, hits give high values
Procedure, shortened: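 Read-out is yeast growth inhibition relative to vehicle; cells used were the rad50EPP+ strain.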

[4] = NCI Yeast Anticancer Drug Screen. Data for the mgt1 strain (AID 153); settings: S. cerevisiae mgt1 mutant growth inhibition, hits give high values
Procedure, shortened: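 Measured: inhibition of mgt1 yeast growth by compound, normalized to vehicle-treated cultures.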

[5] = NCI Yeast Anticancer Drug Screen. Data for the rad50 strain (AID 155);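 also: 0% = growth of vehicle-only cultures of the same strain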; settings: S. cerevisiae rad50 strain growth inhibition, hits give high values
Procedure, shortened: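 Relative growth inhibition (compound vs vehicle) was measured in yeast with a defined repair-gene alteration.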

[6] = NCI Yeast Anticancer Drug Screen. Data for the mec2-1 strain (AID 157); settings: S. cerevisiae mec2-1 strain, hits give high values
Procedure, shortened: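 Using mec2-1 yeast: add compound, measure growth, express inhibition versus vehicle-treated cultures.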

[7] = NCI Yeast Anticancer Drug Screen. Data for the rad14 strain (AID 159);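 also: 0% = growth of vehicle-treated control cultures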; settings: S. cerevisiae rad14 strain growth inhibition, hits give high values
Procedure, shortened: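 Screen for anticancer potential: a yeast strain altered in DNA damage repair is grown with compound, and reduced growth is quantified against vehicle controls.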

[8] = NCI Yeast Anticancer Drug Screen. Data for the sgs1 mgt1 strain (AID 161);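 also: 0% = growth of cultures given vehicle only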; settings: S. cerevisiae sgs1 mgt1 strain, hits give high values
Procedure, shortened: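 Compounds are added to genetically altered yeast, and growth is compared with cultures given vehicle alone to give percent inhibition.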

[9] = NCI Yeast Anticancer Drug Screen. Data for the CLN2oe strain (AID 163);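 also: 0% = growth of vehicle-only control cultures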; settings: S. cerevisiae CLN2oe strain, hits give high values
Procedure, shortened: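 Whole-cell yeast growth assay. A strain engineered for altered cell-cycle control received compound, and inhibition relative to vehicle-treated cultures was recorded.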

[10] = NCI Yeast Anticancer Drug Screen. Data for the cln2 rad14 strain (AID 165);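 also: 0% = growth equal to vehicle treated cultures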; settings: S. cerevisiae cln2 rad14 strain, hits give high values
Procedure, shortened: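 Yeast strain cln2 rad14, bearing defects in cell cycle control and DNA repair, serves as the test system; values reflect growth inhibition compared with vehicle.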

[11] = NCI Yeast Anticancer Drug Screen. Data for the bub3 strain (AID 167); settings: S. cerevisiae bub3 mutant strain, hits give high values
Procedure, shortened: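 Screening used yeast with an engineered genetic alteration affecting cell cycle control. Compound-exposed cultures were compared with vehicle cultures, and reduced growth was taken as inhibition.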

[12] = NCI Yeast Anticancer Drug Screen. Data for the wt2 strain (AID 169);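 also: 0% = growth of vehicle-treated yeast cultures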; settings: S. cerevisiae wt2 strain growth inhibition, hits give high values
Procedure, shortened: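 Treated yeast vs. vehicle-treated yeast: growth inhibition determined.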

[13] = NCI Yeast Anticancer Drug Screen. Data for the mlh1 strain (AID 171);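 also: 0% = growth of vehicle-treated control cultures of the same strain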; settings: S. cerevisiae mlh1 strain growth inhibition, hits give high values
Procedure, shortened: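 A yeast strain with a defined genetic lesion serves as the test organism. Cultures receive compound or vehicle, and growth is measured.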

[14] = NCI Yeast Anticancer Drug Screen. Data for the sgs1 strain (AID 173);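 also: 0% = growth of vehicle-only control cultures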; settings: S. cerevisiae sgs1 mutant, hits give high values
Procedure, shortened: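 A genetically defined yeast mutant is incubated with the test compound, and its growth is compared to that of the same strain given vehicle.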

[15] = NCI Yeast Anticancer Drug Screen. Data for the mlh1 rad18 strain (AID 175); settings: S. cerevisiae mlh1 rad18 strain growth inhibition, hits give high values
Procedure, shortened: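 Steps: expose repair-defective yeast to compound; measure growth; express inhibition against vehicle-treated controls.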

[16] = NCI Yeast Anticancer Drug Screen. Data for the rad18 strain (AID 177); settings: S. cerevisiae rad18 mutant growth inhibition, hits give high values
Procedure, shortened: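 Measured value is growth inhibition of a yeast strain bearing a DNA repair alteration, referenced to vehicle-treated cells.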

[17] = at 5.0 µM (retest, dose inferred, filed as 0.5)
[18] = at 50.0 µM (retest, dose inferred, filed as 5.0)

Measured: growth inhibition

O=c1c2ccccc2nc(-c2ccccc2)n1O
inactive: [1]; at 1.2 µM 16% | [1]; at 3.7 µM 19% | [1]; at 11.0 µM 62% | [2]; at 1.2 µM 12% | [2]; at 3.7 µM 15% | [2]; at 11.0 µM 63% | [3]; at 1.2 µM 3% | [3]; at 3.7 µM 3% | [3]; at 11.0 µM 16% | [4]; at 1.2 µM 31% | [4]; at 3.7 µM 26% | [5]; at 1.2 µM 36% | [5]; at 3.7 µM 39% | [5]; [17] 45% | [6]; at 1.2 µM 18% | [6]; at 3.7 µM 16% | [6]; [17] 14% | [6]; at 11.0 µM 55% | [7]; at 1.2 µM 51% | [7]; at 3.7 µM 59% | [8]; [17] 66% | [9]; at 1.2 µM 1% | [9]; at 3.7 µM 9% | [9]; at 11.0 µM 29% | [10]; [17] -11% | [11]; at 1.2 µM 12% | [11]; at 3.7 µM 18% | [11]; [17] 43% | [12]; at 1.2 µM 24% | [12]; at 3.7 µM 55% | [13]; at 1.2 µM 50% | [13]; at 3.7 µM 48% | [14]; at 1.2 µM 32% | [14]; at 3.7 µM 48% | [15]; [17] 55% | [16]; at 1.2 µM 39% | [16]; at 3.7 µM 35%
active: [1]; at 33.0 µM 95% | [1]; at 100.0 µM 97% | [2]; at 33.0 µM 97% | [2]; at 100.0 µM 97% | [3]; at 33.0 µM 82% | [3]; at 100.0 µM 87% | [4]; at 11.0 µM 92% | [4]; at 33.0 µM 98% | [4]; at 100.0 µM 97% | [5]; at 11.0 µM 89% | [5]; at 33.0 µM 97% | [5]; [18] 99% | [5]; at 50.0 µM 99% | [5]; at 100.0 µM 98% | [6]; at 33.0 µM 96% | [6]; [18] 99% | [6]; at 50.0 µM 98.2% | [6]; at 100.0 µM 97% | [7]; at 11.0 µM 97% | [7]; at 33.0 µM 99% | [7]; at 100.0 µM 98% | [8]; [18] 99% | [8]; at 50.0 µM 98.8% | [9]; at 33.0 µM 86% | [9]; at 100.0 µM 88% | [10]; [18] 96% | [10]; at 50.0 µM 97% | [11]; at 11.0 µM 78% | [11]; at 33.0 µM 95% | [11]; [18] 99% | [11]; at 50.0 µM 97.9% | [11]; at 100.0 µM 95% | [12]; at 11.0 µM 96% | [12]; at 33.0 µM 98% | [12]; at 100.0 µM 98% | [13]; at 11.0 µM 95% | [13]; at 33.0 µM 98% | [13]; at 100.0 µM 98% | [14]; at 11.0 µM 93% | [14]; at 33.0 µM 97% | [14]; at 100.0 µM 97% | [15]; [18] 99% | [15]; at 50.0 µM 98.5% | [16]; at 11.0 µM 89% | [16]; at 33.0 µM 97% | [16]; at 100.0 µM 97%

CCN(CC)Cc1cc(Nc2c3ccccc3nc3c2[nH]c2ccccc23)cc(CN(CC)CC)c1O
inactive: [1]; at 1.2 µM 32% | [1]; at 3.7 µM 21% | [1]; at 11.0 µM 12% | [1]; at 33.0 µM 7% | [1]; at 100.0 µM 18% | [2]; at 1.2 µM 1% | [2]; at 3.7 µM 2% | [2]; at 11.0 µM -1% | [2]; at 33.0 µM 0% | [2]; at 100.0 µM 3% | [3]; at 1.2 µM 3% | [3]; at 3.7 µM 1% | [3]; at 11.0 µM 3% | [3]; at 33.0 µM 2% | [3]; at 100.0 µM 13% | [4]; at 1.2 µM -3% | [4]; at 3.7 µM -3% | [4]; at 11.0 µM -3% | [4]; at 33.0 µM -16% | [4]; at 100.0 µM 1% | [5]; at 1.2 µM 25% | [5]; at 3.7 µM 7% | [5]; [17] -3% | [5]; at 11.0 µM -4% | [5]; at 33.0 µM 10% | [5]; [18] 10% | [5]; at 50.0 µM 17.8% | [5]; at 100.0 µM 23% | [6]; at 1.2 µM 2% | [6]; at 3.7 µM 1%
